# Screening data (PubChem BioAssay)
# Sampled rows, rich in hits. Any-hit rate of the full collection: about 12%.
# HP1b binding inh: inhibitors of HP1-beta chromodomain binding to methylated histone tails | 390,000 tested, 0.56% active | P83916 | AlphaScreen HP1-beta / biotin-H3K9me3 peptide binding | AID 540317 | Potency, µM (doses to about 114 µM), most hits filed as inhibitors; further: nearly all actives have a fitted effect of over 70% in size
#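 HP1-beta protein (50 nM final) preincubated 30 min at room temperature with biotinylated H3(1-18)K9me3 peptide (50 nM) in PBS pH 7.4, 0.01% Tween-20, then compound added for 30 min. AlphaScreen streptavidin donor/nickel chelate acceptor beads (10 ug/mL final), 30 min dark, luminescence read.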
# BAZ2B block: BAZ2B (human) inhibition | Potency, µM (titrated, usually from 114 µM), most hits filed as inhibitors | Q9UIF8 | 360,000 tested, 4.4% active | AlphaScreen BAZ2B-H3K14Ac peptide displacement; further: nearly all actives have a fitted effect of over 60% in size
#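 Inhibition is scored as reduced AlphaScreen emission. The BAZ2B/b-H3(5-23)K14Ac complex (50 nM each) in PBS pH 7.4, 0.01% Tween-20 meets compound (up to 110 uM) for 30 min at RT before bead addition.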
# Sfp PPTase inh: blocks B. subtilis Sfp PPTase activity; Q9F4F7; 310,000 tested, 3.5% active; Potency, µM, usual class: inhibitors; Biochemical Sfp PPTase activity, qHTS;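 further: the enzyme is Sfp with the accession as filed and its product quenches rhodamine fluorescence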
#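 Fluorescence-quenching assay with 15 nM Sfp, 5 uM rhodamine-CoA and 12.5 uM BHQ-2-labelled ybbR peptide in pH 7.6 Hepes/MgCl2 buffer. Enzyme was pre-incubated with compound for 15 min at room temperature. Rate was taken from the 30-min fluorescence change (525/598 nm).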
# PLK1 PBD inh: inhibitors of human PLK1 polo-box domain binding. P53350. Plk1 PBD binding of FITC phosphopeptide, fluorescence polarization. Potency, µM, hits mostly inhibitors. 360,000 tested, 2.8% active. AID 720504; further: series mostly up to about 57 µM; nearly all actives have a fitted effect of over 65% in size
# Target sequence (P53350 whole entry, looked up, the tested form may be a part): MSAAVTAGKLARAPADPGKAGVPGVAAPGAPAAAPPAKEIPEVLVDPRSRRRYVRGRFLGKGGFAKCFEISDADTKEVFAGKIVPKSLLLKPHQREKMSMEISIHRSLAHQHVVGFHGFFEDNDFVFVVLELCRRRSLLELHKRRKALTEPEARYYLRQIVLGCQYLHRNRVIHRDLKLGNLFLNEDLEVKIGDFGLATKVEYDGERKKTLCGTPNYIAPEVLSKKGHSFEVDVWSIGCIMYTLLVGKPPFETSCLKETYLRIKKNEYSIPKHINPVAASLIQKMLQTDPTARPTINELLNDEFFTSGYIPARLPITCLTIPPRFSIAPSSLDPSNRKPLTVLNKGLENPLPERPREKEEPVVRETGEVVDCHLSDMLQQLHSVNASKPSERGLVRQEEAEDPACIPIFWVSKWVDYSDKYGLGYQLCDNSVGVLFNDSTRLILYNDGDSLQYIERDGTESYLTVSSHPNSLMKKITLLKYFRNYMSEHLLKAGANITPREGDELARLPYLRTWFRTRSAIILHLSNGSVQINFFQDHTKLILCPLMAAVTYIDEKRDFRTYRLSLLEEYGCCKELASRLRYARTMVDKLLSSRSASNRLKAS
# G9a inh: blocks human histone lysine methyltransferase G9a | AID 504332 | Potency, µM (doses to about 102 µM), usual class: inhibitors | Q96KQ7 | G9a H3K9 monomethylation, AlphaScreen, 2 h | 350,000 tested, 8.8% active; further: nearly all actives have a fitted effect of over 75% in size
#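 Readings reflect AlphaScreen signal from monomethyl-H3K9 antibody detection. HMT at 20 nM; substrate b-H3K9 500 nM; cofactor SAM 20 uM; 2 h RT reaction; compounds tested as titrations in qHTS with 15 min preincubation.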
# JMJD2A Tudor inh: inhibitors of human JMJD2A Tudor domain. O75164. AlphaScreen JMJD2A-Tudor / H3K4me3 peptide binding. Potency, µM (doses to about 114 µM), hits mostly inhibitors. 390,000 tested, 4.4% active. AID 504339; further: nearly all actives have a fitted effect of over 50% in size
# TbPYK inh: Trypanosoma brucei pyruvate kinase inhibition, cherry-pick confirmation; shares compounds with PLK1 PBD inh; recombinant TbPYK, Kinase-Glo ATP luminescence; Potency, µM (top dose mostly 76.9 µM), actives largely listed as inhibitors; 890 tested, 67% active; AID 720569; further: nearly all actives have a fitted effect of over 70% in size
# TbPYK orthogonal: TbPYK inhibition, orthogonal confirmation | recombinant TbPYK, ADP-Glo luminescence, 60 min | Potency, µM (series often up to 76.9 µM), actives largely listed as inhibitors | 890 tested, 62% active | AID 720584 | shares compounds with PLK1 PBD inh; further: nearly all actives have a fitted effect of over 75% in size
# Hits are given with their value; 0 = inactive; ? = inconclusive; - = not tested or not shown; [ ] = another dose, or the depositor's remark. The call rests on the fitted dose curve; in most records, active means well fitted curve in the direction sought with a large enough effect; inconclusive means small, poorly fitted or top-dose-only effect, or another doubt; inactive means no such curve, though single readings can be large; an effect the other way counts as inactive or inconclusive.
SMILES,HP1b binding inh,BAZ2B block,Sfp PPTase inh,PLK1 PBD inh,G9a inh,JMJD2A Tudor inh,TbPYK inh,TbPYK orthogonal
Cn1c(C(=O)N2CCOCC2)cnc1Sc1ncc(C(F)(F)F)cc1Cl,0,?,0,0,0,0,-,-
CCOC(=O)N1CCN(C(=O)CCC2CCCC2)CC1,0,0,0,0,0,0,-,-
COc1ccc(-c2csc3ncnc(N4CCN(Cc5ccccc5)CC4)c23)cc1,0,?,0,0,0,0,-,-
CCOC(=O)c1ccc(N2CSC3=C(C#N)C(c4cccs4)CC(=O)N3C2)cc1 (stereo unspecified),?,45µM,11µM,0,5.6µM,28µM,?,?
CCCn1c(SCC(=O)c2cc(OC)ccc2OC)nnc1C(C)C,0,0,0,?,50µM,79µM,16µM,16µM
C=CCSc1nc2sc3c(c2c(=O)[nH]1)CC(C)(CC)OC3 (stereo unspecified),0,0,0,0,0[0.501 µM],0,-,-
Oc1ccc(C23CC4CC(CC(C4)C2)C3)cc1O,?,?,79µM,0,0.71µM,22µM,20µM,20µM
Cc1cc(C)c2c(c1)-c1c(ssc1=S)C(C)(C)N2C(=O)CSc1nncn1C,?,50µM,50µM,0,5µM,?,14µM,16µM
CCc1ccc(CNC(=O)c2sc3ncnc(N(C)C4CCCCC4)c3c2C)cc1,0,0,-,-,0,0,-,-
O=C(COCc1cc(-c2cccs2)on1)N1CCN(c2cccc(Cl)c2)CC1,0,0,-,-,0,0,-,-
CCN1CCN(C(c2ccc(OC)c(OC)c2)c2nnnn2C(C)(C)C)CC1 (stereo unspecified),0,?,0,?,0[12.7 µM],0[11.4 µM],-,-
Cc1ccc(-c2c(C#N)c(N)nc3c2CCCCC3)cc1,0,0,0,0,0,0,-,-
CC(C)CN1CCN(C(=O)CCc2nnc(Cc3c[nH]c4ccccc34)o2)[C@@H](C)C1=O,0,0,0,0,?,0,-,-
CN1CC=C2C(C#N)=C(N)C(C#N)(C#N)C(Cc3ccccc3)C2C1 (stereo unspecified),0,0,0,?,0[12.7 µM],0,-,-
Cc1cc2c(c3oc(=O)c4ccccc4c13)CN(Cc1ccc(F)cc1)CO2,0,0,-,-,?,0,-,-
Cc1cc(=O)n(C)c(=O)n1CCCCOc1ccc([N+](=O)[O-])cc1,0,0,0,0,0,0[11.4 µM],-,-
CC(=O)NC1=CC(=O)c2nonc2C1=O,0,-,-,-,-,?,-,-
CC1(C)CC(=O)C2=C(C1)N=c1s/c(=C/c3ccc(F)c(F)c3)c(=O)n1C2c1ccc(F)cc1 (stereo unspecified),0,0,0,0,0,0,-,-
CN(C)/C(=N\S(=O)(=O)c1ccc(Cl)cc1)c1ccc(F)cc1,0,0,0,0,0,0,-,-
CCn1c(=O)cc(C(F)(F)F)[nH]c1=S,0,0,79µM,0,25µM,0,?,35µM
CCOc1ccccc1Nc1nnc(SCC(=O)NC2CC2)s1,0,-,-,0,-,0,-,-
Cn1cnnc1SCc1ccc(C#N)cc1,0,0,0,0,0,0,-,-
CS(=O)(=O)c1sc2nc(-c3cccs3)cc(-c3ccccc3)c2c1N,0,?,10µM,8.4µM,?,89µM,?,35µM
COc1ccc(C(Nc2ccccn2)c2oc(CO)cc(=O)c2O)cc1 (stereo unspecified),?,?,?,24µM,1µM,8.9µM,0,0
CC12CCC=CC1C(c1cccc([N+](=O)[O-])c1)N(Cc1ccccc1)C2=O (stereo unspecified),0,-,0,-,-,?,-,-
O=c1nccc(N/N=C/c2ccccc2O)[nH]1,0,50µM,0,?,0,?,?,0
O=C1C=CC(=O)N1c1ccc2c(c1)C(NC(=O)C(F)(F)F)c1ccccc1-2 (stereo unspecified),13µM,-,-,6.7µM,-,7.9µM,7.9µM,10µM
Cc1nc(SCC(=O)c2cccc([N+](=O)[O-])c2)n[nH]1,?,0,20µM,?,?,40µM,?,?
